# High-throughput results deposited in PubChem by National Center for Advancing Translational Sciences (NCATS).
# Most compounds without a hit are left out; they make up all but 8% or so of the library.
# SW480 rerep – A quantitative high throughput screen for small molecules that induce DNA re-replication in SW480 colon adenocarcinoma cells; SW480 DNA re-replication, Hoechst DNA content imaging, 48 h; Potency, µM (top dose mostly 46.1 µM), inactives show at the top dose re-replication activation, usual class: activators; 340,000 compounds, 1.8% hits; AID 624297, 2012; note: % of control where 0% means no effect; nearly all actives have a fitted effect of over 55% in size
#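 SW480 cells exposed to compounds for 48 hr at 37 C, 5% CO2, then Hoechst-stained 40 min. Nuclear DNA content imaged by fluorescence scanning (405 nm excitation, 500-530 nm emission); re-replication scored as increased high-intensity nuclei.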
# KB-V1 cytotox – qHTS assay for MDR1-selective chemotherapeutics: Primary screen using the drug-selected MDR subline cells KB-V1. 400,000 compounds, 3.4% hits. Potency, µM (series often up to 46.1 µM), most hits filed as cytotoxic. KB-V1 MDR cells viability, CellTiter-Glo, 72 h; note: % is set by controls: 0 for no effect and ±100 for the full control effect; nearly all actives have a fitted effect of over 60% in size
#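 Compound-treated KB-V1 multidrug-resistant cells, 72 h, 37 degrees C; viability by CellTiter-Glo. Fitted qHTS curves give the values.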
# MCF10A rereplic – A quantitative high throughput screen for small molecules that induce DNA re-replication in MCF 10a normal breast cells; MCF 10A DNA re-replication, Hoechst nuclear intensity, 48 h; Potency, µM (titrated, usually from 46.1 µM), inactives show at the highest dose activity, positive = re-replication, most hits filed as activators; 350,000 compounds, 2.9% hits; AID 624296, 2012; note: % of control where 0% means no effect; nearly all actives have a fitted effect of over 50% in size
# HT1080-NT tox – qHTS for induction of synthetic lethality in tumor cells producing 2HG: qHTS for the HT-1080-NT fibrosarcoma cell line | Potency, µM (doses to about 46.1 µM), for inactives: top-dose activity, negative = less viability, hits mostly cytotoxic | 360,000 compounds, 1.6% hits | HT-1080-NT fibrosarcoma viability, CellTiter-Glo ATP luminescence, 48 h;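 note: NT is the 2HG producing partner of a matched IDH1 knockdown line; 0% = DMSO-treated cells and -100% = media-only wells without cells; nearly all actives have a fitted effect of over 55% in size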
#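 Fibrosarcoma NT cells, 750 per well in 5% FBS RPMI, were exposed to compound for 48 hours. Viability: CellTiter-Glo luminescence.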
# KB-3-1 tox – qHTS assay for MDR1-selective chemotherapeutics: Primary screen using the parental adenocarcinoma cell KB-3-1; KB-3-1 viability, CellTiter-Glo ATP luminescence, 72 h; Potency, µM (titrated, usually from 46.1 µM), usual class: cytotoxic; 400,000 compounds, 1.4% hits; AID 1347075, 2019; note: % is set by controls: 0 for no effect and ±100 for the full control effect; nearly all actives have a fitted effect of over 60% in size
#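 Parental KB-3-1 viability, qHTS format: 72 h compound exposure, 37 °C; CellTiter-Glo; media-only wells and DMSO plates as controls; concentration-effect fits on corrected data.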
# HT1080 IDH1KD tx – qHTS for induction of synthetic lethality in tumor cells producing 2HG: qHTS for the HT-1080-IDH1KD cell line; HT-1080 IDH1 knockdown viability, ATP luminescence, 48 h; Potency, µM (series often up to 46.1 µM), for the others: at the highest dose activity, negative = toxicity, hits mostly cytotoxic; 360,000 compounds, 2% hits;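 note: 0% = DMSO wells and -100% = cell-free medium wells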
#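 HT-1080-IDH1KD cells (IDH1 knocked down), 750/well in RPMI with 5% FBS, treated with compound 48 h at 37 degrees C. Viability by CellTiter-Glo luminescence, normalised to DMSO and no-cell wells; concentration-response curves classed.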
# Active calls of the source: *; i = inactive; ? = inconclusive; · = not tested or not shown. Calls come from the whole dose curve; as a rule, active = well fitted curve in the direction sought with a large enough effect; inconclusive = small, poorly fitted or top-dose-only effect, or another doubt; inactive = no such curve, though single readings can be large; an effect the other way counts as inactive or inconclusive. Potency is the fitted concentration of half-maximal effect.
SMILES,SW480 rerep,KB-V1 cytotox,MCF10A rereplic,HT1080-NT tox,KB-3-1 tox,HT1080 IDH1KD tx
CCOC(=O)c1c(C)c(C(=O)NCc2ccc(OC)cc2)c(C)n1CC,·,i,·,·,i,·
COc1cc(C=CC(=O)c2cc(OC)c(OC)c(OC)c2)cc(OC)c1OC,?,?,13µM*,?,6.5µM*,23µM*
CCn1c(=O)c2cc(C(=O)NCCOC)sc2c2ccccc21,-9%,i,13%,14%,i,6%
O=C(CC1CCCCC1)N1CCN(c2ccccn2)CC1,-3%,i,14%,8%,i,15%
Cc1c(C)n2c(SCC(=O)Nc3cccc4ccccc34)nnc2[nH]c1=O,23µM*,i,16%,-4%,i,2%
CC(=O)Nc1cccc(-c2cnc(NC(C)=O)cn2)c1,·,i,·,-10%,18µM*,?
O=C1C(=O)N(CCCN2CCOCC2)C(c2ccc(F)cc2)/C1=C(\O)c1ccc2c(c1)OCCO2 (stereo not drawn),-5%,i,0%,7%,i,8%
COCCCN1C(=O)c2[nH]nc(-c3ccccc3O)c2C1c1cccc(Cl)c1 (stereo not drawn),16µM*,21µM*,15µM*,26µM*,8.2µM*,?
Cc1ccc(P(C)(=O)c2ccc(C)cc2)cc1,-2%,i,4%,9%,i,19%
CCOC(=O)c1c(C)[nH]c(C)c1C(=O)COC(=O)c1cccc(S(=O)(=O)N(CC)CC)c1,9%,i,?,0%,i,-11%
CNc1oc(-c2ccc(Cl)cc2)nc1P(=O)(c1ccccc1)c1ccccc1,15%,?,16µM*,?,?,?
Cc1c(C(=O)Nc2nccs2)sc2nc(-c3cccs3)cc(C(F)(F)F)c12,?,?,?,?,9.2µM*,?
COc1ccc(CNC(=O)c2cnc(C)cn2)c(OC)c1,-10%,i,-9%,4%,i,4%
COc1cccc(C(=O)Nc2nc(-c3ccc(S(=O)(=O)N4CCOCC4)cc3)cs2)c1,5%,i,13%,-14%,i,-12%
CN(C)c1ccc(CN(C(=O)COc2ccc(Br)cc2)C2CCS(=O)(=O)C2)cc1 (stereo not drawn),-1%,8.2µM*,8%,-5%,i,-22%
CCOC(=O)c1[nH]c2cc(OC)c(OC)cc2c1NC(=O)CN(C)C1CCCCC1,0%,7.3µM*,10%,2%,?,?
Cc1ccc(N/C(N)=N/c2nc(CSc3nnc(C)s3)cc(=O)[nH]2)c(C)c1,?,?,5.8µM*,2.6µM*,2.3µM*,4.1µM*
COc1cc2c(cc1OC)-c1cc(Nc3ccc(C(=O)O)cc3)nc(=O)n1CC2,-5%,?,-5%,-1%,i,-10%
COCc1cc(C)nc2sc(C(=O)Nc3ccc(OC)cc3)c(N)c12,?,i,?,6%,i,2%
CCOC(=O)c1c(-c2ccc(OC)cc2)oc2cc(Br)c(O)cc12,0%,i,15µM*,-11%,i,7%
COc1ccc(/C=C(/CC(=O)Nc2ccccc2)c2nc3ccccc3s2)cc1,3%,i,5%,-7%,i,-3%
Cc1ccc(CNc2nc(NCc3ccccc3)nc3ccsc23)c(C)c1,·,?,·,26µM*,?,?
CCOC(=O)C(O)(C1C(=O)CC(C)(C)CC1=O)C(F)(F)F (stereo not drawn),0%,i,-2%,19%,i,4%
COc1ccc(S(=O)(=O)n2ccc(C)n2)cc1C,-4%,i,1%,3%,i,0%
CCCN1CCN(c2ncnc3sc(C(=O)Nc4c(C)cc(C)cc4C)c(C)c23)CC1,·,?,·,·,21µM*,·
SMILES,SW480 rerep,KB-V1 cytotox,MCF10A rereplic,HT1080-NT tox,KB-3-1 tox,HT1080 IDH1KD tx
COc1cc(NC(=O)c2ccc(COc3ccccc3Br)o2)cc(OC)c1OC,10%,7.3µM*,?,0%,i,5%
CCN(CC)CCOC(=O)C1(c2ccc(OC)c(OC)c2)CCCC1,-8%,21µM*,-2%,-15%,i,-7%
O=C1NC(=O)C(c2ccccc2)(c2ccc(O)cc2)N1 (stereo not drawn),-13%,i,0%,6%,i,3%
CSc1ccc(C(=O)C2CCCN(C(=O)CCn3cncn3)C2)cc1 (stereo not drawn),-6%,i,0%,9%,i,17%
O=C(CCN1CCCCC1)Nc1ccccc1,4%,i,-3%,-2%,i,9%
CCCCC(O)(c1ccc(F)cc1)C(CN1CCOCC1)c1ccc(Cl)cc1 (stereo not drawn),?,8.2µM*,7.3µM*,?,?,?
N#CC1=C(N)Oc2cc(N)ccc2C1C1CCCCC1 (stereo not drawn),18µM*,?,8.2µM*,21µM*,5.8µM*,8.2µM*
CCCc1nn(C)c(C(=O)Nc2ccccc2)c1Cl,-2%,18µM*,15%,16%,i,8%
Oc1ccc(CN2CCN(Cc3ccccc3)CC2)c2cccnc12,?,i,13%,?,?,-17%
Cc1cc(=O)n2nc(N3CCCC(C(=O)NCc4ccc(F)cc4)C3)sc2n1 (stereo not drawn),-3%,i,-1%,6%,i,9%
O=C(NCC1CC1)C1Cc2c(-c3ccc(Cl)cc3)ccnc2O1 (stereo not drawn),·,?,·,-17%,i,-20%
